Several values for one entry are separate records, joined by “and”; a condition that tells them apart may be missing. Identical values can stand only once. About 79,000 compounds went through this panel and 15% of them were active in at least one assay; those are over-represented in the sample as a whole. Where a structure was tested more than once in an assay, its records may differ in their call. Activity calls are given as the source filed them. Cut-off read from the data, not from the text of the source: active = growth inhibition above about 70%; inactive = the rest. Where a SMILES comes first, the peptide text is derived from it. [ ]: non-standard residue; d: D form. ξ: configuration not given here. ξI = CCC(C)C(N)C(=O)O

Test [1] in a line: NCI Yeast Anticancer Drug Screen. Data for the rad50 strain (AID 155).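 Note: 0% = growth of vehicle-only cultures of the same strain.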 The note with it: S. cerevisiae rad50 strain growth inhibition, stronger effect = higher value. An outline of the steps: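 Genetically altered yeast (DNA repair pathway); compound treatment; growth inhibition vs vehicle ctrl.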
The nature of test [2]: NCI Yeast Anticancer Drug Screen. Data for the mec2-1 strain (AID 157). The note with it: S. cerevisiae mec2-1 strain, stronger effect = higher value. An outline of the steps: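 Mutant yeast (mec2-1) grown with compound; growth inhibition relative to vehicle control reported.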
A short description of test [3]: NCI Yeast Anticancer Drug Screen. Data for the cln2 rad14 strain (AID 165).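 Note: 0% = growth equal to vehicle treated cultures.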 The following applies: S. cerevisiae cln2 rad14 strain, stronger effect = higher value. In a few lines: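 Readout is yeast growth inhibition versus vehicle-treated controls, using a strain with cln2 and rad14 alterations exposed to compound.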
Test [4] can be described thus: NCI Yeast Anticancer Drug Screen. Data for the bub3 strain (AID 167). The note with it: S. cerevisiae bub3 mutant strain, stronger effect = higher value. An outline of the steps: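 Yeast carrying a defined mutation is treated with each compound, and growth is compared with that of vehicle-exposed cells to give inhibition.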
Test [5] is described as follows: NCI Yeast Anticancer Drug Screen. Data for the mlh1 rad18 strain (AID 175). The note with it: S. cerevisiae mlh1 rad18 strain growth inhibition, stronger effect = higher value. An outline of the steps: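 Genetically defined yeast (DNA repair-deficient) exposed to compounds; growth inhibition determined relative to vehicle.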
Test [6] is described as follows: NCI Yeast Anticancer Drug Screen. Data for the sgs1 mgt1 strain (AID 161).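 Note: 0% = growth of cultures given vehicle only.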 The note with it: S. cerevisiae sgs1 mgt1 strain, stronger effect = higher value. In a few lines:
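Yeast cells carrying a defined DNA-repair defect were exposed to test compounds. Growth inhibition was measured relative to vehicle-treated controls.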

Where [7] appears, read: at 5.0 µM (retest, dose inferred, filed as 0.5).
[8] abbreviates: at 50.0 µM (retest, dose inferred, filed as 5.0).

As to `CCOCc1ccccc1C(O)(c1ccc(OC)cc1)c1ccc(OC)cc1`, the growth inhibition was 5% (inactive) and 1% (inactive) in test [1] (setting [7]); 2% (inactive) and 1% (inactive) in test [1] (setting [8]); 48.3% (inactive) and 78.8% (active) in test [1] (at 50.0 µM); 2% (inactive) and 6% (inactive) in test [2] (setting [7]); 9% (inactive) and 11% (inactive) in test [2] (setting [8]); 33.4% (inactive) and 72.5% (active) in test [2] (at 50.0 µM). The growth inhibition in test [3] (setting [7]) is 3% (inactive) and 5% (inactive); in test [3] (setting [8]) it was 3% (inactive) and 7% (inactive); in test [3] (at 50.0 µM), 67% (inactive) and 94.2% (active); in test [4] (setting [7]), 3% (inactive) and 14% (inactive); in test [4] (setting [8]) it was 33% (inactive) and 61% (inactive); in test [4] (at 50.0 µM) it was 76.5% (active) and 95.8% (active). In addition, the growth inhibition in test [5] (setting [7]) was 3% (inactive) and 5% (inactive); in test [5] (setting [8]), -26% (inactive) and 41% (inactive); in test [5] (at 50.0 µM) it was 74% (active) and 82.8% (active).
`O=c1cc[nH]c2ccccc12`: the growth inhibition in test [1] (setting [7]) is 34% (inactive); in test [1] (setting [8]), 81% (active); in test [1] (at 50.0 µM) it was 13.5% (inactive) and 0% (inactive); in test [2] (setting [7]), 24% (inactive); in test [2] (setting [8]) it was 63% (inactive); in test [2] (at 50.0 µM), 1.25% (inactive) and -3.85% (inactive). The growth inhibition is 6% (inactive) in test [3] (setting [7]); 48% (inactive) in test [3] (setting [8]); 7.35% (inactive) and -24.1% (inactive) in test [3] (at 50.0 µM); 71% (active) in test [4] (setting [7]); 98% (active) in test [4] (setting [8]); -1.2% (inactive) and -1.85% (inactive) in test [4] (at 50.0 µM). Further, the growth inhibition is 50% (inactive) in test [5] (setting [7]); 88% (active) in test [5] (setting [8]); 0.7% (inactive) and 0.35% (inactive) in test [5] (at 50.0 µM).
As for `CCC(C)C(NC(=O)CN)C(=O)O` (stereo unspecified) (H-Gly-[ξI]-OH), the results for the growth inhibition in test [1] (at 50.0 µM), in test [2] (at 50.0 µM) and in test [5] (at 50.0 µM) were 6.95% (inactive) [middle of 4 runs], -3% (inactive) [middle of 4 runs] and -17.8% (inactive) [middle of 4 runs], respectively.
On to `OCC(O)C(O)C(O)C(O)CO` (stereo unspecified) (tested in a mixture with another compound), for which the results for the growth inhibition in test [6] (at 50.0 µM) and in test [5] (at 50.0 µM) were 0.35% (inactive) [middle of 6 runs] and 13.2% (inactive) [middle of 6 runs], respectively.
Regarding `COC(O)C(=O)c1c2c(cc3c1CCC3)CCCC2` (stereo unspecified), the growth inhibition was 98% (active) in test [2] (setting [7]); 99% (active) in test [2] (setting [8]); 88.4% (active) in test [2] (at 50.0 µM); 98% (active) in test [6] (setting [7]); 99% (active) in test [6] (setting [8]); 89.1% (active) in test [6] (at 50.0 µM). The growth inhibition in test [3] (setting [7]) was 85% (active); in test [3] (setting [8]) it was 100% (active); in test [3] (at 50.0 µM), 91.7% (active); in test [4] (setting [7]), 99% (active); in test [4] (setting [8]), 100% (active); in test [4] (at 50.0 µM), 90.5% (active). Also, the growth inhibition in test [5] (setting [7]) was 98% (active); in test [5] (setting [8]), 100% (active); in test [5] (at 50.0 µM) it was 92.5% (active).
For `Cc1ccc(CC(=O)c2c(C)[nH]c3ccccc23)cc1C`, the growth inhibition in test [1] (setting [7]) was 10% (inactive); in test [1] (setting [8]), 11% (inactive); in test [1] (at 50.0 µM), 95.7% (active); in test [2] (setting [7]) it was 7% (inactive); in test [2] (setting [8]), 24% (inactive); in test [2] (at 50.0 µM), 96.2% (active). The growth inhibition in test [4] (setting [7]) was 0% (inactive); in test [4] (setting [8]), 4% (inactive); in test [4] (at 50.0 µM), 92.5% (active); in test [5] (setting [7]), 20% (inactive); in test [5] (setting [8]), 8% (inactive); in test [5] (at 50.0 µM) it was 97% (active).
For the compound `COc1cc2c(cc1O)CC[n+]1cc3c(OC)c(OC)ccc3cc1-2`, the growth inhibition in test [1] (at 50.0 µM) was -56% (inactive) and 3.1% (inactive) and -3% (inactive); in test [2] (at 50.0 µM), -20% (inactive) and -15.3% (inactive) and 0.25% (inactive); in test [6] (at 50.0 µM) it was -20.8% (inactive) and 0.8% (inactive) and 20.3% (inactive); in test [3] (at 50.0 µM), 9.65% (inactive) and 5.15% (inactive) and -13.2% (inactive); in test [4] (at 50.0 µM), -15.4% (inactive) and -3.15% (inactive) and 15.6% (inactive); in test [5] (at 50.0 µM), -11.1% (inactive) and -69.1% (inactive) and 0% (inactive).
For `CCCCCCCCCCCCCCCCBr`, the growth inhibition in test [2] (setting [7]) is -2% (inactive); in test [2] (setting [8]) it was 0% (inactive); in test [2] (at 50.0 µM), 99.7% (active); in test [6] (setting [7]) it was -2% (inactive); in test [6] (setting [8]), 8% (inactive); in test [6] (at 50.0 µM) it was 99.3% (active). In addition, the growth inhibition in test [3] (setting [7]) is 4% (inactive); in test [3] (setting [8]), 1% (inactive); in test [3] (at 50.0 µM) it was 98.8% (active); in test [4] (setting [7]) it was -2% (inactive); in test [4] (setting [8]), -3% (inactive); in test [4] (at 50.0 µM) it was 99.5% (active). In addition, the growth inhibition is 6% (inactive) in test [5] (setting [7]), -5% (inactive) in test [5] (setting [8]) and 99.2% (active) in test [5] (at 50.0 µM).
`COC1OC2COC(c3ccccc3)OC2C2OC12` (stereo unspecified): the growth inhibition in test [1] (at 50.0 µM) is -7.7% (inactive) [middle of 4 runs]; in test [2] (at 50.0 µM), -2.5% (inactive) [middle of 4 runs]; in test [3] (at 50.0 µM), 3.15% (inactive) [middle of 4 runs]; in test [4] (at 50.0 µM), -4.2% (inactive) [middle of 4 runs]; in test [5] (at 50.0 µM), -12.8% (inactive) [middle of 4 runs].
On to `COc1cccc2c1C(=O)c1c(O)c3c(c(O)c1C2=O)C[C@@](O)(C(C)=O)C[C@@H]3OC1CC(N)C(O)C(C)O1` (stereo partly specified), for which the growth inhibition in test [1] (setting [7]) was 32% (inactive); in test [1] (setting [8]), 91% (active); in test [2] (setting [7]) it was -11% (inactive); in test [2] (setting [8]) it was 90% (active); in test [6] (setting [7]), 8% (inactive); in test [6] (setting [8]), 93% (active). The growth inhibition was 23% (inactive) in test [3] (setting [7]); 85% (active) in test [3] (setting [8]); 7% (inactive) in test [4] (setting [7]); 93% (active) in test [4] (setting [8]); 7% (inactive) in test [5] (setting [7]); 88% (active) in test [5] (setting [8]).
For the compound `O=C(O)C1CC(O)CN1` (stereo unspecified), the growth inhibition is 26.6% (inactive) and 12.2% (inactive) and -2.5% (inactive) in test [1] (at 50.0 µM); -9.75% (inactive) and 11.6% (inactive) and -22.9% (inactive) in test [2] (at 50.0 µM); 31.4% (inactive) and 15.3% (inactive) and 1.95% (inactive) in test [6] (at 50.0 µM); -4.7% (inactive) and 4.45% (inactive) and -18.1% (inactive) in test [3] (at 50.0 µM); 23.1% (inactive) and 13.8% (inactive) and 2.75% (inactive) in test [4] (at 50.0 µM); 30.6% (inactive) and 13.9% (inactive) and 1.9% (inactive) in test [5] (at 50.0 µM).
`CCCCCCC(C)CC(CCCCCC)NCCOC(=O)c1ccc([N+](=O)[O-])cc1` (stereo unspecified): the growth inhibition in test [2] (setting [7]) was 40% (inactive) and 22% (inactive); in test [2] (setting [8]), 99% (active); in test [2] (at 50.0 µM), 99.3% (active) and 99.5% (active); in test [6] (setting [7]), 80% (active) and 42% (inactive); in test [6] (setting [8]) it was 99% (active); in test [6] (at 50.0 µM), 99.2% (active) and 99.5% (active). In addition, the growth inhibition in test [3] (setting [7]) is 14% (inactive) and 2% (inactive); in test [3] (setting [8]), 98% (active); in test [3] (at 50.0 µM), 98.5% (active) and 99.1% (active); in test [4] (setting [7]), 19% (inactive) and 6% (inactive); in test [4] (setting [8]), 99% (active) and 98% (active); in test [4] (at 50.0 µM), 98.7% (active) and 99.3% (active). In addition, the growth inhibition in test [5] (setting [7]) is 72% (active) and 68% (inactive); in test [5] (setting [8]), 99% (active) and 98% (active); in test [5] (at 50.0 µM) it was 99% (active) and 99.5% (active).

(Values after PubChem BioAssay (NCI).)
